Data as given in PubChem BioAssay (Tox21).
“And” between values parts separate entries of the source, which are not always exact repeats. Equal entries are not always repeated. Records with an inconclusive call do not appear. The source made the active and inactive calls. Unless noted, calls follow the shape of the dose curve; as a rule, active = well fitted curve in the direction sought with a large enough effect in the repeat runs; inconclusive = weak or mixed curves; inactive = no such curve, though single readings can be large; an effect the other way counts as inactive or inconclusive.

Tests used:
[1] = qHTS assay to identify small molecule antagonists of the estrogen related receptor (ERR) signaling pathway from Tox21 library - cell viability counter screen (AID 1224834); also: nearly all actives have a fitted effect of over 30% in size; also: potency is read from the fitted curve at half-maximal effect
How it was run: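 Multiplexed viability counter screen in ERR cells: 17.5 h compound exposure at 37 C, CellTiter-Fluor added, 30 min at 37 C/5% CO2, fluorescence read.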

[2] = qHTS assay to identify small molecule agonists of the constitutive androstane receptor (CAR) signaling pathway - cell viability counter screen (AID 1224836); also: nearly all actives have a fitted effect of over 45% in size; also: potency is read from the fitted curve at half-maximal effect
How it was run: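 Double-stable HepG2 hepatoma cells (hCAR plus CYP2B6-2.2kb) are treated for 23 h at 37 C with test compounds in 15-point concentration series. PK11195 at 0.75 uM final is co-added. Cell viability is quantified by CellTiter-Fluor.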

[3] = qHTS assay to identify small molecule antagonists of the estrogen related receptor signaling pathway with the pleiotropic PPARgamma coactivator (PGC) from Tox21 10K library - cell viability counter screen (AID 1224840; active = well fitted cell-killing curve with a large enough effect in the repeat runs, not every such curve was filed as active; also: nearly all actives have a fitted effect of over 40% in size; also: potency is read from the fitted curve at half-maximal effect)
How it was run: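 Fluorescence read-out of CellTiter-Fluor viability reagent, added after cells had been exposed to compound in DMSO for 17.5 h at 37 C; 30 min development at 37 C/5% CO2. Cells: PGC/ERR line, 2,000/well.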

[4] = qHTS assay to identify small molecule agonists of the estrogen related receptor signaling pathway with the pleiotropic PPARgamma coactivator (PGC) from Tox21 10K library (AID 1224842); also: nearly all actives have a fitted effect of over 15% in size
How it was run: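 PGC/ERR reporter cell line, 2,000 cells per well, incubated 6 h at 37 C before 23 nL compound in DMSO was added. After 18 h at 37 C, One-Glo luminescence read following 30 min at room temperature.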

[5] = qHTS assay to identify small molecule agonists of the estrogen related receptor (ERR) signaling pathway from Tox21 library (AID 1224849; calls by dose curve; also: nearly all actives have a fitted effect of over 15% in size); details: ERR reporter cell line, ONE-Glo luciferase, 18 h
How it was run: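 Luminescence readout (ONE-Glo, 30 min RT) after 18 h compound exposure at 37 C of NTP-supplied ERR reporter cells; cells were plated 6 h before compound addition by pin tool.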

[6] = qHTS RealTime-Glo MT Cell Viability Assay in HepG2 cells - 24 hour (AID 1224867); also: nearly all actives have a fitted effect of over 50% in size; also: potency is read from the fitted curve at half-maximal effect
How it was run: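 qHTS, HepG2, 600 cells/well, RealTime-Glo (NanoLuc + prosubstrate) added with cells; 5 h preincubation; DMSO compound addition; 37 C; luminescence at 0/8/16/24/32/40 h.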

[7] = A CellTox Green Cytotoxicity Assay to monitor cytotoxicity in HEK293 cells - 0 hour (AID 1224869); also: nearly all actives have a fitted effect of over 50% in size; also: potency is read from the fitted curve at half-maximal effect
How it was run: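 Read-out: fluorescence of a cell-impermeant cyanine dye staining DNA of dead cells, proportional to cytotoxicity. HEK293, 600 cells/well with reagent, compound (23 nL DMSO) added after 5 h; reads at 0, 8, 16, 24, 32, 40 h.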

[8] = qHTS RealTime-Glo MT Cell Viability Assay in HepG2 cells - 40 hour (AID 1224870); also: nearly all actives have a fitted effect of over 50% in size; also: potency is read from the fitted curve at half-maximal effect
How it was run: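 HepG2 cells (600/well) mixed with RealTime-Glo MT reagent, settled 5 h at 37 C/5% CO2 before compound addition. Nonlytic NanoLuc luminescence from viable-cell prosubstrate reduction read repeatedly during 40 h treatment at 37 C.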

[9] = qHTS assay to identify small molecule antagonists of the constitutive androstane receptor (CAR) signaling pathway - cell viability counter screen (AID 1224837); also: nearly all actives have a fitted effect of over 45% in size; also: potency is read from the fitted curve at half-maximal effect
How it was run: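 Read-out: CellTiter-Fluor fluorescence after 23 hr at 37 C/5% CO2. Cells: HepG2 double-stable for hCAR and CYP2B6-2.2kb. Compounds tested at 15 concentrations in the presence of CITCO, final concentration 50 nM.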

[10] = molecular target: Thyrotropin receptor (Homo sapiens) (UniProt P16473); assay: qHTS assay to identify small molecule agonists of the thyroid stimulating hormone receptor (TSHR) signaling pathway (AID 1224843; calls by dose curve; also: nearly all actives have a fitted effect of over 45% in size)
How it was run: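 Agonist-mode screen: TSHR HEK293 cells received test chemicals for half an hour at room temperature, then HTRF cAMP detection reagents for one hour prior to fluorescence measurement. Each chemical ran as a 15-concentration series, triplicated.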

[11] = qHTS assay to identify small molecule agonists of the hypoxia (HIF-1) signaling pathway - cell viability counter screen (AID 1224844; calls by dose curve; also: nearly all actives have a fitted effect of over 50% in size)
How it was run: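 CellTiter-Glo luminescence read-out, 30 min RT, taken in the same wells as the beta-lactamase HRE reporter assay; HRE-bla ME-180 cells, 0.5% dialyzed FBS, 17 hr compound treatment at 37C, 5% CO2.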

[12] = qHTS assay to identify small molecule agonists of the hypoxia (HIF-1) signaling pathway (AID 1224846; active = well fitted activation curve with a large enough effect in the signal ratio in the repeat runs, not every such curve was filed as active; the % refers to the signal ratio)
How it was run: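 Beta-lactamase FRET read-out (CCF4-AM substrate) from ME-180 cells carrying an HRE-driven bla reporter, after 17 hrs compound exposure at 37C/5% CO2. Cells were seeded at 2,000 per well in 0.5% dialyzed FBS medium and preincubated 5 hrs.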

[13] = qHTS assay to identify small molecule agonists of H2AX - cell viability counter screen (AID 1224847; calls by dose curve; also: top concentration of the series differs between compounds; nearly all actives have a fitted effect of over 30% in size)
How it was run: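 For this counter screen, overnight-attached CHO-K1 cells received test compounds (15 concentrations, 0.76% DMSO final); 3 hr later at 37C, CellTiter-Glo reagent was added and luminescence recorded after 30 min at room temperature.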

[14] = qHTS RealTime-Glo MT Cell Viability Assay in HEK293 cells - 32 hour (AID 1224868); also: nearly all actives have a fitted effect of over 50% in size; also: potency is read from the fitted curve at half-maximal effect
How it was run: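 Assay medium contained NanoLuc luciferase plus cell-permeant prosubstrate, added with HEK293 cells at 600 cells/well. After 5 h at 37 C/5% CO2 compounds were added; plates stayed at 37 C for 40 h with serial luminescence reads.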

[15] = qHTS assay to identify small molecule antagonists of the estrogen related receptor (ERR) signaling pathway from Tox21 library (AID 1224848); also: nearly all actives have a fitted effect of over 50% in size
How it was run: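 Quantitative high-throughput format: ERR reporter cells (2,000/well) pre-incubated 6 h, treated 18 h at 37 C with compounds in DMSO alongside positive and negative controls, then read by ONE-Glo luminescence.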

[16] = molecular target: Nuclear receptor subfamily 1 group I member 3 (Homo sapiens) (UniProt Q14994); assay: qHTS assay to identify small molecule antagonists of the constitutive androstane receptor (CAR) signaling pathway (AID 1224838);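 also: HepG2 cells stably expressing hCAR with CYP2B6 luciferase reporter stimulated by CITCO; nearly all actives have a fitted effect of over 40% in size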; also: potency is read from the fitted curve at half-maximal effect
How it was run: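 Read-out: ONE-Glo luciferase luminescence after 30 min at room temperature. HepG2-CYP2B6-hCAR double-stable cells, compounds in 15-point titration plus 50 nM CITCO final, 24 h at 37 C/5% CO2.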

[17] = molecular target: Nuclear receptor subfamily 1 group I member 3 (Homo sapiens) (UniProt Q14994); assay: qHTS assay to identify small molecule agonists of the constitutive androstane receptor (CAR) signaling pathway (AID 1224839);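 also: HepG2 cells stably carrying human CAR and a CYP2B6 luciferase reporter; nearly all actives have a fitted effect of over 15% in size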
How it was run: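 Readout: firefly luciferase luminescence via ONE-Glo. System: HepG2 double-stable for hCAR and CYP2B6-2.2kb. Conditions: 15-point compound titration, PK11195 at 0.75 uM final, 24 h incubation.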

[18] = qHTS assay to identify small molecule antagonists of the estrogen related receptor signaling pathway with the pleiotropic PPARgamma coactivator (PGC) from Tox21 10K library (AID 1224841; call rule not given here)
How it was run: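 Luminescence read-out (One-Glo luciferase reagent, 30 min at room temperature) from PGC/ERR cells exposed to DMSO-dissolved test compounds for 18 h at 37 C; cells, 2,000 per well, had been preincubated 6 h before compound transfer.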

[19] = qHTS assay to identify small molecule agonists of H2AX (AID 1224845; active = well fitted activation curve with a large enough effect in the signal ratio in the repeat runs, not every such curve was filed as active; the % refers to the signal ratio)
How it was run: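 Wild-type CHO-K1 cells, plated overnight, exposed 3hr at 37C to 15 concentrations (0.76% DMSO final). Lysed, then HTRF anti-pH2AX (S139) cryptate and anti-H2AX-d2 antibodies, 24 hr room temperature; 665/620 nm emission read.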
% is scaled to controls: 0 for no effect and ±100 for the full control effect.

Thyrotropin receptor (Homo sapiens), sequence (P16473 whole entry, looked up): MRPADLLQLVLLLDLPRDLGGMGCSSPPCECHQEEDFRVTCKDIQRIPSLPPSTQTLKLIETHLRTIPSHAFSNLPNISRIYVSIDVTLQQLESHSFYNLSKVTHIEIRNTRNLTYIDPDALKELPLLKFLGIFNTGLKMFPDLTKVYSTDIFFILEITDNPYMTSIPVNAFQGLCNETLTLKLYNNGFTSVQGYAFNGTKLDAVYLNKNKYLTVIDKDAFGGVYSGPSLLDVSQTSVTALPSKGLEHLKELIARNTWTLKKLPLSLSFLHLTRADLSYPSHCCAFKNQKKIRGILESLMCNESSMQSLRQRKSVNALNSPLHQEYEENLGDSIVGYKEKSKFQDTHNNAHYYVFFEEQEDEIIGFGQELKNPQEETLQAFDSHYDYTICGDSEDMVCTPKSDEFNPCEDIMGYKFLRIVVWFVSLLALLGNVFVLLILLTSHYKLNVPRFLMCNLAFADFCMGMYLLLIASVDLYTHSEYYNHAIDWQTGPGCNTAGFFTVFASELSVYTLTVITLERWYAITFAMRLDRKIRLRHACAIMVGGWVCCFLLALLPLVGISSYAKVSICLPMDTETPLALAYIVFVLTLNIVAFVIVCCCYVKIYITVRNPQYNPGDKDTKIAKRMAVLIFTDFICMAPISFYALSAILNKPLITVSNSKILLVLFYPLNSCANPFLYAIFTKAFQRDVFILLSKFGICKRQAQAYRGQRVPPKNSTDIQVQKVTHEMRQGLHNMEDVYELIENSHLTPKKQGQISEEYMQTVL
Nuclear receptor subfamily 1 group I member 3 (Homo sapiens), sequence (Q14994 whole entry, looked up): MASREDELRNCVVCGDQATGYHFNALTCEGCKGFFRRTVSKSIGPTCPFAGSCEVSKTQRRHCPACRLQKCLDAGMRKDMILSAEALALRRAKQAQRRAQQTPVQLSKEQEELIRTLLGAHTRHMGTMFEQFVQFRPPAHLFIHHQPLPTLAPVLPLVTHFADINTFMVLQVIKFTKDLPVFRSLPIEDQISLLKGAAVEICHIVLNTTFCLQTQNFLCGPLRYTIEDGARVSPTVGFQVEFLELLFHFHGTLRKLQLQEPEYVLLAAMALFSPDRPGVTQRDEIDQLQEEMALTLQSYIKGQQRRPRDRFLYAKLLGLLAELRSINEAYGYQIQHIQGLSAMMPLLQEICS

CCCCC(CC)CN1CN(CC(CC)CCCC)CC(C)(N)C1 (stereo not given)
active: Potency [6] 16.9 µM | Potency [8] 21.3 µM
inactive: Potency [1] | Potency [2] | Potency [3] | Potency [4] | activity change, positive = activation ([5]; at 42.5 µM (top of the series)) -16.4% | Potency [7]

Cl[Si](Cl)(c1ccccc1)c1ccccc1
inactive: Potency [1] | Potency [2] | Potency [9] | Potency [3] | Potency [10] | Potency [11] | Potency [12] | Potency [13] | Potency [6] | Potency [14] | Potency [7] | Potency [8]

COc1cccc2c1C(=O)c1c(O)c3c(c(O)c1C2=O)C[C@@](O)(C(C)=O)C[C@@H]3O[C@H]1C[C@H](N)[C@H](O)[C@H](C)O1
inactive: Potency [13] | Potency [15] | activity change, positive = activation ([5]; at 42.5 µM (top of the series)) -0.62% | activity change, positive = activation ([5]; at 92.4 µM (top of the series)) -74.3%
active: Potency [1] 30.8 µM and 473 nM | Potency [2] 19.4 µM and 1.19 µM | Potency [9] 2.75 µM and 211 nM | Potency [3] 27.5 µM | Potency [6] 24.7 µM | Potency [14] 69.6 nM and 3.4 nM | Potency [7] 43.9 µM

CCCCCCCC/C=C\CCCCCCCCN
inactive: Potency [1] | Potency [2] | Potency [9] | Potency [16] | Potency [17] | Potency [3] | Potency [18] | Potency [4] | Potency [10] | Potency [19] | Potency [12] | Potency [13] | Potency [15] | activity change, positive = activation ([5]; at 42.5 µM (top of the series)) -2.95% | Potency [7]
active: Potency [14] 23.9 µM

CN(C)Cc1ccccc1O
inactive: Potency [1] | Potency [2] | Potency [9] | Potency [16] | Potency [17] | Potency [3] | Potency [18] | Potency [4] | Potency [10] | Potency [11] | Potency [12] | Potency [15] | activity change, positive = activation ([5]; at 92.4 µM (top of the series)) 0.52% | Potency [6] | Potency [7] | Potency [8]

c1ccc(SSc2ccccc2)cc1
active: Potency [16] 43.6 µM
inactive: Potency [1] | Potency [2] | Potency [17] | Potency [3] | Potency [11] | Potency [12] | Potency [13] | Potency [6] | Potency [7] | Potency [8]

OC1CCC(C2CCCCC2)CC1 (stereo not given)
inactive: Potency [1] | Potency [2] | Potency [3] | Potency [18] | Potency [11] | Potency [19] | Potency [12] | Potency [15] | activity change, positive = activation ([5]; at 92.4 µM (top of the series)) -1.53% | Potency [6] | Potency [14] | Potency [7] | Potency [8]

CCCCNS(=O)(=O)c1ccc(C)cc1
inactive: Potency [1] | Potency [2] | Potency [9] | Potency [16] | Potency [3] | Potency [11] | Potency [19] | Potency [12] | Potency [13] | Potency [6] | Potency [14] | Potency [7] | Potency [8]
